GSH bead fluor: compound fluoresces at 488/530 nm on GSH beads; AID 1776; GSH beads flow cytometry, compound fluorescence 488/530 nm; hits give high values; 0.25% of 190,000 active; fluorescence (KMESF) at 10 µM; in the data active = fluorescence above about 89;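 note: glutathione beads carrying GST-tagged Bcl family fusion proteins plus one bare bead set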
RGS7-Gao: modulates binding of RGS7 to human Galphao | P09471 | Multiplexed bead flow cytometry; actives lie on both sides | binding response (% of control), % at 10 µM | 0.35% of 220,000 active | AID 1439; in the data active = binding response below about 49% or above about 150%; inconclusive = no clear call, values can overlap the other calls; inactive = in between;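 note: fluorescent Galphao held in activated GDP-AlF4 state binding bead-coupled RGS7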
Target sequence (P09471 whole entry, looked up): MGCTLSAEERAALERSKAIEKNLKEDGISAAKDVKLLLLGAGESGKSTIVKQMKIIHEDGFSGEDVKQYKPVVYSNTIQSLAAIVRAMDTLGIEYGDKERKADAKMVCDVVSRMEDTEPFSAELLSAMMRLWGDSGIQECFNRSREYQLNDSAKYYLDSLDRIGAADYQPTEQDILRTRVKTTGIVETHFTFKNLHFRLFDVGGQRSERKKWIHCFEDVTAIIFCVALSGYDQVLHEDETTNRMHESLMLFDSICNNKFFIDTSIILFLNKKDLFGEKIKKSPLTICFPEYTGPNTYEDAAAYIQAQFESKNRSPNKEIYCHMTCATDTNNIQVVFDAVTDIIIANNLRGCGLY
RGS8-Gao: human RGS8-Galphao interaction regulation | multiplexed bead flow cytometry, RGS8-Galphao binding; actives lie on both sides | response (percent of control binding), % at 10 µM | 0.34% of 220,000 active; in the data active = response below about 60% or above about 140%; inactive = in between;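 note: Galphao activated as the GDP aluminium fluoride complex binding bead-coupled RGS8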
Avidin fluor: avidin bead compound fluorescence profile; Avidin beads, compound fluorescence 488/530 nm, flow cytometry; hits give high values; fluorescence (KMESF) at 10 µM; 0.38% of 220,000 active; AID 1775; in the data active = fluorescence above about 47
RGS4-Gao reg: human RGS4-Galphao interaction regulation. P09471. Multiplexed bead flow cytometry, RGS4-Galphao binding; actives lie on both sides. binding response (% of control), % at 10 µM. 0.33% of 220,000 active. AID 1415; in the data active = binding response below about 49% or above about 150%; inactive = in between;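 note: fluorescent Galphao activated with aluminum fluoride binding bead-coupled RGS4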
RGS16-Gao HTS: regulators of human RGS16-Galphao interaction; O15492+P09471; AID 1441; bead-based flow cytometry RGS16-Galphao binding, fluorescence; actives lie on both sides; binding response (% of control), % at 10 µM; 0.38% of 220,000 active;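 note: Galphao activated by GDP with aluminum fluoride before binding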
Target sequence (O15492 whole entry, looked up): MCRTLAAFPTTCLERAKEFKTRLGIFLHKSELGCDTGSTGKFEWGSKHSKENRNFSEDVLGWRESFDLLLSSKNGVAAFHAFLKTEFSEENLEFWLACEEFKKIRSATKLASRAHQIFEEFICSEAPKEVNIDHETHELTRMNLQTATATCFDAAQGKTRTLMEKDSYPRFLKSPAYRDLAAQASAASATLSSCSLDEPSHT
Target sequence (P09471 whole entry, looked up): as the sequence (P09471 whole entry, looked up) above
RGS-Gao: modulates binding between human RGS4 and Galphao; 99% of 1,600 active; RGS4–Galpha-o binding response, % at 10 µM; shares compounds with RGS16-Gao HTS; multiplexed bead flow cytometry, RGS–Galpha-o binding;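 note: fluorescently labeled Galpha-o bound to GDP with aluminium fluoride binding biotinylated RGS beads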
Biotin-avidin: counter-screen: compounds disrupting biotin binding to avidin beads; shares compounds with RGS16-Gao HTS; streptavidin beads, fluorescein-biotin binding, flow cytometry; inhibition, % at 10 µM; 1,700 tested, under 10 active;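 active = inhibition above 50%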;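 note: median green fluorescence of gated singlet beads compared with DMSO control wells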
RGS8-Gao confirm: RGS8-Galphao interaction regulation, single point confirmation. shares compounds with RGS16-Gao HTS. bead-based flow cytometry RGS8-Galphao binding, fluorescence; actives lie on both sides. binding response (% of control), % at 10 µM. 3% of 1,700 active; in the data active = binding response below about 72% or above about 130%; inactive = in between;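 note: Galphao activated as GDP AlF4 complex before binding bead RGS8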
RGS7-Gao single: RGS7-Galphao interaction regulation, single point confirmation. shares compounds with RGS16-Gao HTS. bead-based flow cytometry RGS7-Galphao binding; actives lie on both sides. response (percent of control binding), % at 10 µM. 7.8% of 1,700 active; in the data active = response below about 75% or above about 130%; inactive = in between;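 note: fluorescent Galphao activated with GDP and aluminum fluoride binding bead-coupled RGS7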
RGS16-Gao conf: confirmation of regulators of human RGS16-Galphao interaction. AID 1838. bead-based flow cytometry, RGS16-Galphao binding; actives lie on both sides. 4% of 1,700 active. response (% of control binding), % at 10 µM. shares compounds with RGS16-Gao HTS; in the data active = response below about 74% or above about 130%; inactive = in between;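 note: Galphao activated as the GDP aluminium fluoride complex binding bead-coupled RGS16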
RGS4-Gao confirm: confirmation of regulators of human RGS4-Galphao interaction. shares compounds with RGS16-Gao HTS. RGS4-Galphao binding, multiplexed bead flow cytometry; actives lie on both sides. binding response (% of control), % at 10 µM. 4% of 1,700 active. AID 1840; in the data active = binding response below about 74% or above about 130%; inactive = in between
RGS19-Gao single: confirmation of regulators of human RGS19-Galphao interaction. AID 1841. 5% of 1,700 active. shares compounds with RGS16-Gao HTS. response (percent of control binding), % at 10 µM. bead-based flow cytometry RGS19-Galphao binding; actives lie on both sides; in the data active = response below about 50% or above about 160%; inactive = in between
A number is an active result; . = inactive; ? = inconclusive; / = not tested or not shown; + = active, no number; [ ] = dose if it differs, or a comment. Only some compounds are listed: those with a hit (about 1.2% of all), similar ones and a draw of the others. Unless noted, the rule behind the calls is not given here.

SMILES | GSH bead fluor | RGS7-Gao | RGS8-Gao | Avidin fluor | RGS4-Gao reg | RGS16-Gao HTS | Biotin-avidin | RGS8-Gao confirm | RGS7-Gao single | RGS16-Gao conf | RGS4-Gao confirm | RGS19-Gao single | others
O=C1NC(N2CCOCC2)=N/C1=C/c1ccc2c(c1)OCO2 | . | . | . | . | . | . | / | / | / | / | / | /
Cc1ccc(C2(C)NC(=O)N(CC(=O)NCCC3=CCCCC3)C2=O)cc1 (stereo unspecified) | . | . | . | . | . | . | / | / | / | / | / | /
C/C(=N\NC(=O)CSCc1ccc(Cl)cc1)c1ccc2c(c1)OCCO2 | . | . | . | . | . | . | / | / | / | / | / | /
Cc1ccc(-c2c[n+](CC(=O)OCc3ccccc3)c3n2CCC3)cc1 | . | 9.5 | 13 | . | 12 | 7.7 | . | . | . | . | . | .
CC(C)OCCCNC(=O)CNC(=O)c1ccc(Cl)c(Cl)c1 | . | ? | . | . | . | . | / | / | / | / | / | /
Cc1[nH]n(-c2ccccc2)c(=S)c1C=Nc1cccc([N+](=O)[O-])c1 | . | . | . | . | . | 19 | . | 54 | . | 5.9 | . | 9.1 | RGS-Gao=95
O=C(O)C1=C[C@H](c2ccc(F)cc2)C[C@H](OCCCCO)O1 | / | ? | . | . | . | . | / | / | / | / | / | /
O=C(Nc1ccc2c(c1)OCCO2)c1coc2ccccc2c1=O | . | . | . | . | . | . | / | / | / | / | / | /
COc1cccc(CNC(=O)CN2C(=O)CSc3ccc(S(=O)(=O)N4CCCC4)cc32)c1 | . | . | . | . | . | . | / | / | / | / | / | /
CCSc1ncnc2sc(C)c(C)c12 | . | . | . | . | . | . | / | / | / | / | / | /
CCC1(c2ccc(F)cc2)NC(=O)N(CC(=O)Nc2cc(S(=O)(=O)N(C)C)ccc2Cl)C1=O (stereo unspecified) | . | . | . | . | . | . | / | / | / | / | / | /
Cc1cccc(-c2nc3cc(NC(=O)C4CCCO4)ccc3o2)c1 (stereo unspecified) | . | . | . | . | . | 179[activator] | . | . | . | . | . | . | RGS-Gao=109
O=C(Nc1cccc([N+](=O)[O-])c1)c1ccc2ccccc2c1O | / | ? | . | . | . | . | / | / | / | / | / | /
CCOC(=O)C(=CNc1ccc(Oc2cncc(Cl)c2)nc1)C(=O)OCC | / | ? | . | . | . | . | / | / | / | / | / | /
CC(C)=CCN1CCN(Cc2cccn2-c2ncccn2)CC1CCO (stereo unspecified) | . | ? | . | . | . | . | / | / | / | / | / | /
CC(C)c1cc(C(=O)NCCc2ccccc2)no1 | . | . | . | . | . | . | / | / | / | / | / | /
Nc1ncnc(Oc2cccc3cccnc23)c1[N+](=O)[O-] | . | . | . | . | . | . | / | / | / | / | / | /
CC(C)CCN(C(=O)COc1ccc(C#N)cc1)c1c(N)n(Cc2ccccc2)c(=O)[nH]c1=O | . | . | . | . | . | . | / | / | / | / | / | /
CSc1ccc(C2C(C#N)=C(N)Oc3c2ccc(=O)c2c(C)oc(C)c32)cc1 (stereo unspecified) | 159 | 254[activator] | . | 93 | 180[activator] | . | . | . | . | . | . | .
CC(C)Sc1nc2ccc(N3C(=O)C4CCCCC4C3=O)cc2s1 (stereo unspecified) | . | . | . | . | . | 20.7 | . | . | . | . | . | . | RGS-Gao=88.3
O=C1/C(=C\c2ccc(O)c(O)c2)C(c2ccccc2)=NN1c1ccccc1 | . | . | . | . | . | . | / | / | / | / | / | /
O=C(O)CC(NNC(=O)c1ccccc1)C(=O)Nc1cccc([N+](=O)[O-])c1 (stereo unspecified) | / | ? | . | . | . | . | / | / | / | / | / | /
Cn1c(SCC(=O)N2CCCC2=O)nc2ccccc21 | . | ? | 13 | . | 19 | 9.5 | . | . | . | . | . | .
Cc1ccc(NC(=O)CSc2nc3ccccc3c(=O)n2CCCN2CCCCC2)cc1Cl | . | . | 149[activator] | . | . | . | . | . | 61 | . | 71 | . | RGS-Gao=115
COc1ccc(OCC(=O)N2CCN(c3nnc(-c4ccccc4)c4ccccc34)CC2)cc1 | . | 15.0 | 21.8 | . | 11.8 | 8.3 | . | . | . | . | . | .
SMILES | GSH bead fluor | RGS7-Gao | RGS8-Gao | Avidin fluor | RGS4-Gao reg | RGS16-Gao HTS | Biotin-avidin | RGS8-Gao confirm | RGS7-Gao single | RGS16-Gao conf | RGS4-Gao confirm | RGS19-Gao single | others
CC(C)(C(=O)Nc1nccs1)c1ccccc1 | . | 156[activator] | . | . | . | . | . | . | . | . | . | . | RGS-Gao=137
CC(=O)C1=C(C)NC(=O)NC1c1ccc(Cl)cc1 (stereo unspecified) | . | . | . | . | . | . | / | / | / | / | / | /
Cc1ccc(NC2=C/C(=N/S(=O)(=O)c3cccs3)c3ccccc3C2=O)cc1C | . | . | . | . | . | . | / | / | / | / | / | /
CC(=O)N1CCc2c(sc(NC(=O)CN3C(=O)c4ccccc4C3=O)c2C(N)=O)C1 | . | 157[activator] | . | . | . | . | . | . | . | . | . | . | RGS-Gao=146
COc1ccc(-c2ccc(SCC(=O)N3CCCC3)nn2)cc1OC | . | . | . | . | . | . | / | / | / | / | / | /
c1ccc2c(C3=NNC(=NC4CCCCC4)SC3)c[nH]c2c1 | . | . | . | . | . | 5.2 | . | . | . | . | . | . | RGS-Gao=96
COc1ccc(C(=O)Cc2ccc(OC)c(OC)c2)cc1 | . | / | / | / | / | / | . | . | . | . | . | .
CSC1=NSC2=NC(=O)/C(=C/c3coc4ccc(O)cc4c3=O)C(=N)N12 | . | . | . | . | . | . | / | / | / | / | / | /
COc1cc2c3c(c1OC)C1(C=CC(=O)C=C1)CC3N(C(=O)c1ccccc1)CC2 (stereo unspecified) | . | 155.7[activator] | . | 120 | . | . | / | / | / | / | / | / | RGS-Gao=104.6
Cc1cc(=O)n(-c2ccc(Cl)cc2)c(=O)[nH]1 | . | ? | . | . | . | . | / | / | / | / | / | /
COC(=O)C1=C(C)NC2=C(C(=O)CC(C)(C)C2)C1c1ccsc1 (stereo unspecified) | . | 25.2 | 24.9 | . | 27.9 | 17.6 | . | . | . | . | . | .
Cc1ccc(/C=C/C(=O)c2ccc(N3CCOCC3)cc2)s1 | . | . | . | . | . | . | / | / | / | / | / | /
COc1ccc(OC)c2c1C(=O)C(Cl)=C(Cl)C2=O | / | ? | 45 | . | . | -14 | / | / | / | / | / | / | RGS-Gao=58
CC1(C)CCCC(C)(C)N1CC(O)COCCOc1ccc(Br)cc1 (stereo unspecified) | . | . | . | . | . | . | / | / | / | / | / | /
Cc1nc2ccccc2c(=O)n1/N=C/c1ccccc1 | . | . | . | . | . | . | / | / | / | / | / | /
